Inconclusive results are not listed. The source made the active and inactive calls. Unless noted, no cut-off is given here; in the data, nearly all actives have AC50 up to about 30 µM.
Legend:
[1] = growth inhibition of DIPG glioma cells, dose response, cell-based, SU-DIPG-XIII, MIPE4.0, CellTiter-Glo, qHTS (AID 1347061; cut-off not given, nearly all actives have AC50 up to about 37 µM;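 note: cells exposed to compound for 48 hours before readout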); details: SU-DIPG-XIII viability, CellTiter-Glo ATP luminescence
[2] = SU-DIPG-VI glioma cell viability, MIPE4.0 library, CellTiter-Glo luminescence, qHTS (AID 1347066); details: CellTiter-Glo ATP luminescence;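 note: cells exposed to compound for 48 hours before readout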
[3] = sensitizers of A549 cells to miR-34 induction, primary screen, imaging, A549 dox-inducible miR-34, nuclei and caspase counts (AID 1347080;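 active = compounds whose cell count with miR-34 switched on is under 0.7 times the count with it off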); details: A549 miR-34 inducible, Hoechst nuclei count, 48 h
[4] = tested on: Hepatitis C virus NS3 helicase; assay: HCV NS3 helicase inhibitors, primary screen, biochemical, fluorescence polarization, LOPAC1280 library (AID 687035; in the data active = inhibition above about 37%); details: Purified HCV NS3 helicase, Cy5-dT15 ssDNA binding fluorescence polarization; stronger effect = higher value; concentration not given here
[5] = Cy5 fluorescence quenching or enhancement artefacts, artefact control for HCV NS3 helicase inhibitor project, biochemical, LOPAC1280 (AID 687037; call rule not given here); details: Cy5-DNA-NS3h complex fluorescence interference counterscreen
[6] = phospholipid biosynthesis inhibitors in animal cells, primary screen, cell-based, LOPAC library, screen 4 (AID 1347384; call rule not given here); details: phospholipid biosynthesis inhibition screen, at 10 µM
[7] = viability rescue of complex I mutant cybrids, primary screen, cell-based, galactose medium, ATP luminescence (AID 1645843;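 active = z-score of at least 1.8 in each of two replicates, scored against plate mean and spread of sample wells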;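 note: positive z means more ATP and so rescue of galactose-driven cybrid death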); details: complex I mutant cybrid cells, 72 h, stronger effect = higher value
[8] = growth inhibition of DIPG glioma cells, dose response, cell-based, JHH-DIPG-1, MIPE4.0, CellTiter-Glo, qHTS (AID 1347062; cut-off not given, nearly all actives have AC50 up to about 27 µM;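 for AC50: cells exposed to compound for two days before readout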); details: JHH-DIPG-1 viability, CellTiter-Glo ATP luminescence
[9] = growth inhibition of DIPG glioma cells, dose response, cell-based, SU-DIPG-IV, MIPE4.0, CellTiter-Glo, qHTS (AID 1347063); details: SU-DIPG-IV viability, CellTiter-Glo ATP luminescence;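 note: compound exposure lasted 48 hours before the viability readout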
[10] = viability loss in pontine glioma line – cell-based, SU-DIPG-XXV, MIPE5.0, CellTiter-Glo, qHTS, dose response (AID 1347065; cut-off not given, nearly all actives have AC50 up to about 26 µM;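 note: cells exposed to compound for 48 hours before ATP readout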); details: CellTiter-Glo ATP luminescence
[11] = growth inhibition of DIPG glioma cells, dose response, cell-based, SU-DIPG-XIII, MIPE5.0, CellTiter-Glo, qHTS (AID 1347064; cut-off not given, nearly all actives have AC50 up to about 23 µM;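 for AC50: cells exposed to compound for 48 hours before the viability read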); details: SU-DIPG-XIII viability, CellTiter-Glo ATP luminescence
[12] = JHH-DIPG-1 glioma cell viability, MIPE5.0 library, CellTiter-Glo luminescence, qHTS (AID 1347067; cut-off not given, nearly all actives have AC50 up to about 26 µM;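 note: cells exposed to compound for 48 hours before readout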); details: JHH-DIPG-1 glioma viability, CellTiter-Glo ATP luminescence
[13] = SU-DIPG-XXV glioma cell viability, MIPE5.0 library, qHTS (AID 1347068; cut-off not given, nearly all actives have IC50 up to about 30 µM;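 for IC50: cells exposed to compound for 48 hours before viability readout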)
[14] = survival rescue of mitochondrial mutant cells in low glucose, primary screen, MELAS cybrids, Rieske KO mouse fibroblasts, CellTiter-Glo (AID 1508586;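 active = mean z-score across replicates of 1.96 or higher in either the MELAS or the Rieske mutant cell line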;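 note: z relative to plate mean and SD of compound and empty wells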)
[15] = stronger effect = lower value, cell number ratio, induced over uninduced
[16] = measured here: relative caspase fold change +Dox/-Dox
[17] = measured here: total cells with miR-34 induction, stronger effect = lower value
[18] = measured here: total cells without miR-34 induction
[19] = MELAS cybrid survival, CellTiter-Glo 48 h, stronger effect = higher value
[20] = Rieske KO mouse fibroblast survival, CellTiter-Glo 72 h

SMILES: CN(C1CCc2c(c3ccccc3n2CC(=O)O)C1)S(=O)(=O)c1ccc(F)cc1 (stereo not drawn)
- outcome [1]: inactive
- outcome [2]: inactive
- fold change [3, 15]: 1.07 (inactive)
- fold change [3, 16]: 0.901
- cell count [3, 17]: 6410
- cell count [3, 18]: 5990

SMILES: COC(=O)C1=CO[C@@H](O)[C@@H]2C(CO)=CC[C@H]12
- inhibition [4]: -3% (inactive)
- fluorescence ratio (interference) [5]: 1 (inactive)
- outcome [1]: inactive
- fold change [3, 15]: 1 (inactive)
- fold change [3, 16]: 0.878
- cell count [3, 17]: 10100
- cell count [3, 18]: 10100
- outcome [6]: inactive
- z-score [7]: -0.175 (inactive)

SMILES: CC(C)C[C@H](NC(=O)c1cc2ccccc2s1)C(=O)N1CCN(C(=O)[C@H](CO)NS(=O)(=O)c2ccc(Cl)cc2Cl)CC1
- outcome [8]: inactive
- AC50 [9]: 20.9 µM (active)
- AC50 [10]: 20.9 µM (active)
- AC50 [2]: 23.5 µM (active)

SMILES: c1cc(N[C@@H]2CCNC2)nc(-c2cnc3ccc(-c4cn[nH]c4)cn23)c1
- AC50 [8]: 11.8 µM (active)
- AC50 [9]: 14.8 µM (active)
- AC50 [11]: 14.8 µM (active)
- AC50 [10]: 16.6 µM (active)
- AC50 [2]: 18.7 µM (active)
- AC50 [12]: 16.6 µM (active)
- IC50 [13]: 11.8 µM (active)

SMILES: Cc1noc(-c2ccc(CSCCC(=O)O)cc2)c1NC(=O)OC(C)c1ccccc1Cl (stereo not drawn)
- outcome [8]: inactive
- outcome [9]: inactive
- outcome [11]: inactive
- outcome [10]: inactive
- outcome [2]: inactive
- outcome [12]: inactive
- outcome [13]: inactive
- fold change [3, 15]: 0.888 (inactive)
- fold change [3, 16]: 1.07
- cell count [3, 17]: 6620
- cell count [3, 18]: 7460
- z-score [14, 19]: -0.439 (inactive)
- z-score [14, 20]: 0.718

SMILES: COc1cc(OC)cc(-c2ccc3ncc4ccc(=O)n(-c5ccc(N6CCNCC6)c(C(F)(F)F)c5)c4c3c2)c1
- AC50 [8]: 16.6 µM (active)
- AC50 [9]: 2.64 µM (active)
- AC50 [2]: 13.2 µM (active)

SMILES: C[C@H](c1ccc(F)cc1CCCC(=O)O)N(c1cc(F)ccc1F)S(=O)(=O)c1ccc(Cl)cc1
- outcome [8]: inactive
- outcome [9]: inactive
- outcome [2]: inactive
- outcome [12]: inactive
- outcome [13]: inactive

SMILES: CN[C@@H]1[C@@H](O)[C@@H](O[C@@H]2[C@@H](O)[C@H](O[C@H]3O[C@H](CN)[C@@H](O)[C@H](O)[C@H]3O)[C@@H](N)C[C@H]2NC(=O)[C@@H](O)CN)OC[C@]1(C)O
- outcome [8]: inactive
- outcome [9]: inactive
- outcome [2]: inactive

SMILES: COc1cc(C(=O)N2CCC(N3CCN(C)CC3)CC2)ccc1Nc1ncc2c(n1)N(C)c1ccccc1C(=O)N2C
- AC50 [8]: 16.6 µM (active)
- AC50 [9]: 16.6 µM (active)
- AC50 [12]: 18.6 µM (active)
- IC50 [13]: 20.9 µM (active)

SMILES: CCCn1c(=O)c2[nH]c(-c3cnn(Cc4cccc(C(F)(F)F)c4)c3)nc2n(CC)c1=O
- outcome [8]: inactive
- AC50 [10]: 13.2 µM (active)
- outcome [2]: inactive
- outcome [13]: inactive

SMILES: CCc1nc(-c2cccc(C)c2)c(-c2ccnc(NC(=O)c3ccccc3)c2)s1
- outcome [8]: inactive
- outcome [9]: inactive
- fold change [3, 15]: 0.974 (inactive)
- fold change [3, 16]: 0.928
- cell count [3, 17]: 5690
- cell count [3, 18]: 5840
- z-score [14, 19]: 0.655 (inactive)
- z-score [14, 20]: 0.137

SMILES: COc1ccc(-c2c(-c3ccc(O)cc3O)n[nH]c2C)cc1
- outcome [8]: inactive
- outcome [11]: inactive
- outcome [10]: inactive
- outcome [2]: inactive
- outcome [13]: inactive
- fold change [3, 15]: 0.931 (inactive)
- fold change [3, 16]: 0.724
- cell count [3, 17]: 7090
- cell count [3, 18]: 7620
- z-score [14, 19]: 0.614 (inactive)
- z-score [14, 20]: -0.216
- z-score [7]: -1.81 (inactive)
